Test results taken from the supplement of paper PMC3334620.
The full ranking holds about 33,000 sequences; the median of “E-score (-0.5 to 0.5)” is about -8e-05, and the highest 2% start at about 0.23. This is one part of a sample in which the highest values are shown more often than they occur.

What follows are sequences tested against T1, Nrg2 (UniProt P38082) (assay: PBM E-score (8-mer binding enrichment) (E-score (-0.5 to 0.5)); higher = stronger / more preferred TF binding). Details: protein concentration: 100 nM; construct: GST-full length.
T1 sequence: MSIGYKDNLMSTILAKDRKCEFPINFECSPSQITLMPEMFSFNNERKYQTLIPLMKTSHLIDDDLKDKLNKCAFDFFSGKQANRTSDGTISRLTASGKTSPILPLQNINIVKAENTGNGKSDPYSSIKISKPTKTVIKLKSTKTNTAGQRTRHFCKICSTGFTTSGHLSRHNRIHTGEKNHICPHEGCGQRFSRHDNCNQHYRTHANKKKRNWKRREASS
In short: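 Yeast transcription factors, full-length or as DNA-binding domains, were expressed with a GST tag using PURExpress in vitro transcription/translation. At about 100-200 nM they were applied to universal all-10-mer Agilent arrays, double-stranded by primer extension on fresh or once-stripped slides. Fluorescent anti-GST detected bound protein, and masliner normalised the scans. E-scores for ungapped eight-base words, pooled with reverse complements, came from the Universal PBM Analysis Suite.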

First: CCCCTGAG
Second: ACCCTGTC
The “PBM E-score” value of the first is lower: 0.176 for the first, 0.201 for the second.

First: AACCTGAT
Second: ACCCTGTG
The “PBM E-score” value of the first is lower: 0.0634 for the first, 0.289 for the second.

Going from ACCCTGAT to ATCCTGAG, the “PBM E-score” value falls from 0.249 to 0.0135.

First: AGCCTGTG
Second: ACCCTGAG
The “PBM E-score” value of the first is lower: -0.118 for the first, 0.368 for the second.

Compared with GCCCTGAC, AACCTGTG is higher in “PBM E-score” value: -0.00086 for the first, 0.0227 for the second.

First: ACCCTGAC
Second: AGCCTGAT
The “PBM E-score” value of the first is higher: 0.334 for the first, -0.168 for the second.

First: GTTAGCGA
Second: ATATCGAT
The “PBM E-score” value of the first is lower: -0.131 for the first, 0.213 for the second.

Going from CTCTGCTC to ACACTATG, the “PBM E-score” value rises from -0.0804 to 0.0263.

Going from CTACTTGC to ACCTTAGC, the “PBM E-score” value falls from 0.141 to 0.025.

First: CGTTCACC
Second: AGCCTCCC
The “PBM E-score” value of the first is higher: -0.11 for the first, -0.381 for the second.

Compared with ACCGATCG, TCTGACCA is higher in “PBM E-score” value: -0.0446 for the first, 0.216 for the second.

Going from TAATAAGA to GCTTGCTA, the “PBM E-score” value falls from 0.0444 to -0.0547.

First: CCCCTGTC
Second: CCCCTGAC
The “PBM E-score” value of the first is lower: -0.151 for the first, 0.235 for the second.

First: CTCCTGAC
Second: ATATAACA
The “PBM E-score” value of the first is higher: 0.0802 for the first, 0.078 for the second.

First: ATATAAAT
Second: CTATAAAC
The “PBM E-score” value of the first is higher: 0.252 for the first, -0.086 for the second.

Going from ATATAACC to ATATAAAA, the “PBM E-score” value falls from 0.145 to 0.0793.

Compared with ATATAAAG, ATATAAAC is higher in “PBM E-score” value: 0.0638 for the first, 0.255 for the second.

Going from GTATAAAC to ATATAACG, the “PBM E-score” value rises from 0.156 to 0.243.

Going from ATGAGTAA to ACTCGGAC, the “PBM E-score” value rises from 0.0697 to 0.0898.

Compared with ACTAGGGC, ACTGAACC is lower in “PBM E-score” value: -0.0479 for the first, -0.111 for the second.

Going from GTCTTTTA to ATATCTTG, the “PBM E-score” value rises from -0.195 to 0.0388.

Compared with AATCCTCC, AGACAGCT is higher in “PBM E-score” value: -0.123 for the first, 0.12 for the second.

Compared with GTCACGGA, CGCCATGA is lower in “PBM E-score” value: -0.00114 for the first, -0.0296 for the second.

Compared with CTATCTAC, AAGCTTCC is lower in “PBM E-score” value: 0.00786 for the first, -0.206 for the second.

Going from AGCGGATA to CGCGGATC, the “PBM E-score” value rises from -0.042 to 0.037.

Going from AACGGATT to CACGGATA, the “PBM E-score” value rises from 0.148 to 0.235.

Going from CACGGATG to AACGGATA, the “PBM E-score” value rises from -0.149 to 0.258.

Compared with AACGGATG, TACGGATA is higher in “PBM E-score” value: -0.00493 for the first, 0.0194 for the second.

Going from CGCGGATA to ACCGACAC, the “PBM E-score” value falls from 0.246 to -0.0406.

First: GGGAGGAC
Second: GTCGTTTA
The “PBM E-score” value of the first is higher: 0.0465 for the first, -0.00227 for the second.

First: AACGTCAC
Second: CCGCCCAG
The “PBM E-score” value of the first is higher: -0.00893 for the first, -0.0404 for the second.

Going from TAATCAGA to AAATCAGA, the “PBM E-score” value falls from 0.133 to 0.129.

Going from GAATCAGA to CGTTAAAG, the “PBM E-score” value falls from 0.23 to 0.00135.

Compared with GAGCTACA, AGATACTC is higher in “PBM E-score” value: -0.114 for the first, 0.1 for the second.

Going from AGATACTG to AGATACTA, the “PBM E-score” value falls from 0.242 to 0.0761.

Going from AGATACAG to AGATACAC, the “PBM E-score” value rises from 0.136 to 0.244.

First: GGATACAC
Second: ATACATGC
The “PBM E-score” value of the first is lower: -0.0641 for the first, -0.0508 for the second.

Compared with GGTTATGA, CAAAAGGA is higher in “PBM E-score” value: -0.0752 for the first, -0.0703 for the second.

First: ACCCTAAC
Second: GACTGTTA
The “PBM E-score” value of the first is higher: 0.116 for the first, -0.0515 for the second.

Compared with AGACTGAC, AATAAGAA is higher in “PBM E-score” value: -0.1 for the first, 0.233 for the second.

First: AATAAGAG
Second: GATAAGAA
The “PBM E-score” value of the first is higher: 0.115 for the first, 0.0876 for the second.

Going from TATAAGAA to CATAAGAA, the “PBM E-score” value rises from 0.12 to 0.254.

Compared with AATAAGAT, GTCCCAGA is lower in “PBM E-score” value: 0.0228 for the first, -0.19 for the second.

Compared with AGCTACAC, GAGACTAA is lower in “PBM E-score” value: 0.0938 for the first, -0.027 for the second.

First: ATACAACC
Second: AAACAATG
The “PBM E-score” value of the first is lower: -0.00323 for the first, 0.0814 for the second.

Compared with ATACAATA, GAACAATC is lower in “PBM E-score” value: 0.239 for the first, 0.0696 for the second.

Compared with ATACAACG, ATACAACA is higher in “PBM E-score” value: 0.0553 for the first, 0.246 for the second.

First: CTACAATA
Second: ATACAATC
The “PBM E-score” value of the first is higher: 0.00041 for the first, -0.0431 for the second.

First: AAACAATT
Second: TAACAATA
The “PBM E-score” value of the first is higher: 0.137 for the first, 0.132 for the second.

Compared with AAACAATA, GAACAATA is higher in “PBM E-score” value: 0.261 for the first, 0.277 for the second.

Compared with CGTCCGAG, AAGGCCTC is lower in “PBM E-score” value: 0.0587 for the first, -0.0691 for the second.

Compared with TAGAGCGA, CGACACAG is higher in “PBM E-score” value: -0.079 for the first, -0.0558 for the second.

Compared with CAGAGGGG, TGATAGAA is higher in “PBM E-score” value: -0.314 for the first, -0.0926 for the second.

First: TCTACGCA
Second: GAGGTTTA
The “PBM E-score” value of the first is higher: 0.0696 for the first, -0.00946 for the second.

First: ACGGTTCG
Second: CAGGTGGG
The “PBM E-score” value of the first is lower: -0.169 for the first, -0.0155 for the second.

First: AGGCTAGC
Second: AATCGAGT
The “PBM E-score” value of the first is lower: -0.223 for the first, 0.0016 for the second.

Going from AATCGATT to CATCGAGG, the “PBM E-score” value falls from 0.247 to 0.0813.

Compared with CATCGAAA, AATCGAGG is higher in “PBM E-score” value: 0.0505 for the first, 0.248 for the second.

First: AATCGATC
Second: AATCGAAA
The “PBM E-score” value of the first is lower: 0.0541 for the first, 0.0902 for the second.

Compared with AATCGAAG, GATCGAAA is lower in “PBM E-score” value: 0.264 for the first, 0.108 for the second.

Compared with AATCGAAC, AATCGATA is lower in “PBM E-score” value: 0.169 for the first, 0.158 for the second.

Going from TATCGAAA to GACTGGGA, the “PBM E-score” value falls from 0.255 to -0.0261.

First: ATAGCCGG
Second: ACAACCAC
The “PBM E-score” value of the first is lower: -0.145 for the first, -0.0501 for the second.

Going from ACAACCAG to ACAACCAT, the “PBM E-score” value rises from 0.101 to 0.24.

Going from ACGTGGTG to AGAGTTAG, the “PBM E-score” value rises from -0.139 to -0.0429.

First: CCGACGAC
Second: ACTGCTCT
The “PBM E-score” value of the first is higher: 0.00776 for the first, 0.00123 for the second.

Compared with CCATGAGC, AATGCGAG is higher in “PBM E-score” value: -0.047 for the first, 0.107 for the second.

Compared with ATTAATTC, ATTAATGA is higher in “PBM E-score” value: 0.229 for the first, 0.235 for the second.

First: CTTAATGA
Second: ATTAATTA
The “PBM E-score” value of the first is lower: 0.0652 for the first, 0.117 for the second.

Compared with ATTAATTG, ATTAATGC is lower in “PBM E-score” value: 0.142 for the first, 0.0582 for the second.

First: GTGTAGCA
Second: AGCTATCC
The “PBM E-score” value of the first is higher: -0.149 for the first, -0.208 for the second.

First: ACGCGGAA
Second: CGGATAAA
The “PBM E-score” value of the first is lower: -0.0174 for the first, 0.234 for the second.

Compared with CGGATAAC, TGGATAAA is lower in “PBM E-score” value: 0.05 for the first, 0.0491 for the second.

Compared with CTTTGGAA, ACTATGAG is higher in “PBM E-score” value: -0.152 for the first, -0.0885 for the second.

First: AATCGGAG
Second: TATCGGAA
The “PBM E-score” value of the first is higher: 0.105 for the first, 0.0162 for the second.

Compared with AATCGGAA, AGAGAAAG is lower in “PBM E-score” value: 0.242 for the first, -0.00961 for the second.

Going from GCTTCTCA to AGCCCATC, the “PBM E-score” value falls from 0.00982 to -0.0428.

Going from AATCGCAG to AATCTCGG, the “PBM E-score” value falls from 0.16 to 0.0273.

Compared with AATCTCGC, AATCGCAT is higher in “PBM E-score” value: 0.235 for the first, 0.245 for the second.

Going from AATCGCGC to GATCTCGC, the “PBM E-score” value falls from 0.23 to 0.144.

Going from CATCGCGC to AATCGCAC, the “PBM E-score” value falls from 0.0459 to -0.165.

First: AATCGCGA
Second: AGATGGCA
The “PBM E-score” value of the first is higher: 0.185 for the first, 0.0923 for the second.

First: AGCGGTTG
Second: AGATTGCG
The “PBM E-score” value of the first is lower: -0.028 for the first, 0.00885 for the second.

Going from CTGAGACA to AAAACTTA, the “PBM E-score” value rises from 0.0347 to 0.0488.

First: GTAGGTAA
Second: AGGCTGAA
The “PBM E-score” value of the first is higher: 0.00715 for the first, -0.0879 for the second.

First: TCAAATGA
Second: CTCTCACA
The “PBM E-score” value of the first is lower: -0.0989 for the first, 0.124 for the second.
